Results taken from PubChem BioAssay (EPA / NIEHS).
The source made the active and inactive calls. The calls were made as follows: active = hit-call score of the fitted dose curve at least 0.9, where 1 is the maximum; inactive = score below 0.9.

Assays:
Conditions in all cases: mRNA level, 48 h; actives raise or lower the signal
[1] = read-out: Bcl-2 (BAX) gene, BAX (gene 581); experiment: LTEA_HepaRG_BAX: Life Technologies and Expression Analysis (LTEA) Assay for Bcl-2 (BAX) gene using HepaRG (AID 2283470)
Outline: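 Cells were thawed, plated for 48 h, moved to serum-free induction medium and dosed for 48 h (highest concentration 100 uM, half-log steps, 0.5% DMSO). Total RNA was then analysed for BAX expression by qRT-PCR.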

[2] = read-out: adenosine kinase (ADK) gene, ADK (gene 132); experiment: LTEA_HepaRG_ADK: Life Technologies and Expression Analysis (LTEA) Assay for adenosine kinase (ADK) gene using HepaRG (AID 2283471)
Outline: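 Following 48 h exposure of HepaRG cells in 0.5% DMSO (top concentration 100 uM, duplicate wells), ADK mRNA induction or suppression was measured by qRT-PCR, normalised to ACTB/GAPDH/POLR2A, and fitted bidirectionally relative to vehicle.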

[3] = read-out: Alpha-fetoprotein (AFP) gene, AFP (gene 174); experiment: LTEA_HepaRG_AFP: Life Technologies and Expression Analysis (LTEA) Assay for Alpha-fetoprotein (AFP) gene using HepaRG (AID 2283472)
Outline: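 Chemicals were tested on differentiated HepaRG cells for 48 hours at eight concentrations up to 100 uM, with 0.5% DMSO as vehicle. AFP expression was then quantified by qRT-PCR and analyzed for gain or loss relative to DMSO.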

BCL2L11 (gene 10018) = experiment: LTEA_HepaRG_BCL2L11: Life Technologies and Expression Analysis (LTEA) Assay for Bcl-2 (BCL2L11) gene using HepaRG (AID 2283473)
Outline: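 Differentiated human HepaRG cells were exposed 48 h in serum-free induction medium to eight half-log concentrations up to 100 uM in 0.5% DMSO, in duplicate. BCL2L11 mRNA was quantified by TaqMan qRT-PCR, normalized to ACTB, GAPDH and POLR2A; induction or repression fitted versus DMSO.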

[4] = read-out: Apolipoprotein A-V (APOA5) gene, APOA5 (gene 116519); experiment: LTEA_HepaRG_APOA5: Life Technologies and Expression Analysis (LTEA) Assay for Apolipoprotein A-V (APOA5) gene using HepaRG (AID 2283474)
Outline: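 Differentiated HepaRG cells in serum-free induction medium, exposed 48 h in duplicate to eight half-log concentrations topping at 100 uM (0.5% DMSO). APOA5 mRNA by Fluidigm TaqMan qRT-PCR, normalized to ACTB, GAPDH and POLR2A; bidirectional fit versus DMSO.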

[5] = read-out: Apoptosis regulator Bcl-2 (Homo sapiens) (UniProt P10415); experiment: LTEA_HepaRG_BCL2: Life Technologies and Expression Analysis (LTEA) Assay for Bcl-2 gene using HepaRG (AID 2283475)
Outline: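 Plated human HepaRG cells are exposed to test chemicals for 48 h across eight concentrations from 100 uM downward in half-log steps (0.5% DMSO). BCL2 expression is then measured by qRT-PCR with housekeeping normalisation and fitted bidirectionally against vehicle.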

[6] = read-out: Bcl-2 (BID) gene, BID (gene 637); experiment: LTEA_HepaRG_BID: Life Technologies and Expression Analysis (LTEA) Assay for Bcl-2 (BID) gene using HepaRG (AID 2283476)
Outline: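 Cells are plated, cultured 48 h, switched to serum-free induction medium, then dosed 48 h (100 uM top, half-log steps, 0.5% DMSO). RNA is isolated and BID expression read by qRT-PCR.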

Caspase-3 (Homo sapiens) = Caspase-3 (Homo sapiens) (UniProt P42574); experiment: LTEA_HepaRG_CASP3: Life Technologies and Expression Analysis (LTEA) Assay for cysteine-aspartic acid protease (CASP3) using HepaRG (AID 2283477)
Chain of Caspase-3 (Homo sapiens) (P42574 whole entry, looked up): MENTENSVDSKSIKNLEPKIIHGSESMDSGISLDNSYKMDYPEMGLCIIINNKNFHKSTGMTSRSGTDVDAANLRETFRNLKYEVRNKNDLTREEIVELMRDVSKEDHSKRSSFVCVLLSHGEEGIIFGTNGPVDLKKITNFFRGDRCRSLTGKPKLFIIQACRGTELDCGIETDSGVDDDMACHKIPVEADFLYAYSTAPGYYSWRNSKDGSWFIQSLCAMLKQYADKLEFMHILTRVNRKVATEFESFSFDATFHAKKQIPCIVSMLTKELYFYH
Outline: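 Differentiated HepaRG cells, plated 48 h, were treated in duplicate in serum-free induction medium for 48 h with eight half-log concentrations up to 100 uM in 0.5% DMSO. CASP3 mRNA measured by qRT-PCR, normalized to ACTB, GAPDH, POLR2A.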

[7] = read-out: Cytochrome P450 (CYP24A1), CYP24A1 (gene 1591); experiment: LTEA_HepaRG_CYP24A1: Life Technologies and Expression Analysis (LTEA) Assay for Cytochrome P450 (CYP24A1) using HepaRG (AID 2283478)
Outline: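 HepaRG cells plated 48 h, then exposed in duplicate in serum-free induction medium for 48 h to 8-point half-log series from 100 uM in 0.5% DMSO. CYP24A1 mRNA by Fluidigm qRT-PCR, normalized to ACTB, GAPDH, POLR2A; bidirectional fit versus DMSO.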

[8] = read-out: Cytochrome P450 (CYP1A2), CYP1A2 (gene 1544); experiment: LTEA_HepaRG_CYP1A2: Life Technologies and Expression Analysis (LTEA) Assay for Cytochrome P450 (CYP1A2) using HepaRG (AID 2283479)
Outline: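 Differentiated human HepaRG cells in serum-free induction medium exposed 48 hours in duplicate to 8 half-log concentrations from 100 uM, 0.5% DMSO. CYP1A2 mRNA quantified by qRT-PCR, normalized to ACTB, GAPDH and POLR2A; bidirectional fitting versus DMSO.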

[9] = read-out: cysteine-aspartic acid protease (CASP8), CASP8 (gene 841); experiment: LTEA_HepaRG_CASP8: Life Technologies and Expression Analysis (LTEA) Assay for cysteine-aspartic acid protease (CASP8) using HepaRG (AID 2283480)
Outline: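 CASP8 transcript measured by TaqMan qRT-PCR with ACTB/GAPDH/POLR2A normalization, after 48 h chemical exposure of HepaRG cells in serum-free induction medium. Eight concentrations, top 100 uM, half-log steps, 0.5% DMSO vehicle; fits in both directions versus DMSO.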

[10] = read-out: Cytochrome P450 (CYP2B6), CYP2B6 (gene 1555); experiment: LTEA_HepaRG_CYP2B6: Life Technologies and Expression Analysis (LTEA) Assay for Cytochrome P450 (CYP2B6) using HepaRG (AID 2283481)
Outline: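 Differentiated human HepaRG cells in serum-free induction medium, dosed in duplicate for 48 h over 8 half-log concentrations topping at 100 uM (0.5% DMSO). CYP2B6 mRNA measured by TaqMan qRT-PCR, normalized to ACTB, GAPDH, POLR2A; bidirectional fit versus DMSO.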

[11] = read-out: Cytochrome P450 2C19 (Homo sapiens) (UniProt P33261); experiment: LTEA_HepaRG_CYP2C19: Life Technologies and Expression Analysis (LTEA) Assay for CYP2C19 using HepaRG (AID 2283482)
Outline: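 Differentiated HepaRG cells in serum-free induction medium exposed 48 h in duplicate, 8 concentrations from 100 uM by half-log steps in 0.5% DMSO. CYP2C19 mRNA measured by TaqMan qRT-PCR, normalized to ACTB, GAPDH, POLR2A. Bidirectional fit versus DMSO.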

CYP2C8 (gene 1558) = experiment: LTEA_HepaRG_CYP2C8: Life Technologies and Expression Analysis (LTEA) Assay for CYP2C8 using HepaRG (AID 2283483)
Outline: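 CYP2C8 expression measured by TaqMan qRT-PCR and normalized to three housekeeping genes. HepaRG cultures were treated for 48 h with an eight-point half-log series topping at 100 uM, vehicle 0.5% DMSO, duplicates; fitted both directions against DMSO.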

CYP2C9 (gene 1559) = experiment: LTEA_HepaRG_CYP2C9: Life Technologies and Expression Analysis (LTEA) Assay for CYP2C9 using HepaRG (AID 2283484)
Outline: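 CYP2C9 transcript level, quantified by TaqMan qRT-PCR against three housekeeping genes, was fitted bidirectionally relative to 0.5% DMSO. HepaRG cultures were treated 48 h, in duplicate, at eight half-log concentrations topping at 100 uM.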

CYP2E1 (gene 1571) = experiment: LTEA_HepaRG_CYP2E1: Life Technologies and Expression Analysis (LTEA) Assay for CYP2E1 using HepaRG (AID 2283485)
Outline: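 Readout is qRT-PCR of CYP2E1 mRNA, normalized to three housekeeping genes and fitted bidirectionally against 0.5% DMSO. HepaRG cells were dosed 48 h at eight concentrations, highest 100 uM with half-log dilutions.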

CYP4A11 (gene 1579) = experiment: LTEA_HepaRG_CYP4A11: Life Technologies and Expression Analysis (LTEA) Assay for CYP4A11 using HepaRG (AID 2283486)
Outline: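 Differentiated HepaRG cells, 48 h after plating, exposed in duplicate for 48 h to 8 half-log concentrations up to 100 uM in 0.5% DMSO in serum-free induction medium. CYP4A11 mRNA measured by TaqMan qRT-PCR, normalized to ACTB, GAPDH and POLR2A.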

[12] = read-out: Cytochrome P450 3A4 (Homo sapiens) (UniProt P08684); experiment: LTEA_HepaRG_CYP3A4: Life Technologies and Expression Analysis (LTEA) Assay for CYP3A4 using HepaRG (AID 2283487)
Outline: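 In a human hepatic line (HepaRG), duplicate wells were treated 48 h with up to 100 uM chemical in half-log dilutions. Endpoint: CYP3A4 mRNA induction or loss relative to 0.5% DMSO vehicle, by qRT-PCR.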

[13] = read-out: DNA damage-inducible transcript 3 (DDIT3), DDIT3 (gene 1649); experiment: LTEA_HepaRG_DDIT3: Life Technologies and Expression Analysis (LTEA) Assay for DNA damage-inducible transcript 3 (DDIT3) using HepaRG (AID 2283488)
Outline: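 Cells are human HepaRG liver cells treated for 48 h with eight half-log concentrations up to 100 uM in 0.5% DMSO. Transcript levels come from qRT-PCR normalized to three housekeeping genes, with activity fitted in both directions relative to vehicle.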

[14] = read-out: Pro-epidermal growth factor (Homo sapiens) (UniProt P01133); experiment: LTEA_HepaRG_EGF: Life Technologies and Expression Analysis (LTEA) Assay for Epidermal growth factor (EGF) using HepaRG (AID 2283489)
Outline: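 HepaRG cells (~100,000/well, 48 h pre-culture) exposed in duplicate for 48 h in serum-free induction medium to 8 half-log concentrations up to 100 uM in 0.5% DMSO. EGF mRNA by qRT-PCR, normalized to ACTB/GAPDH/POLR2A; bidirectional fit versus DMSO.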

Measured: AC50

Chain of Cytochrome P450 2C19 (Homo sapiens) (P33261 whole entry, looked up): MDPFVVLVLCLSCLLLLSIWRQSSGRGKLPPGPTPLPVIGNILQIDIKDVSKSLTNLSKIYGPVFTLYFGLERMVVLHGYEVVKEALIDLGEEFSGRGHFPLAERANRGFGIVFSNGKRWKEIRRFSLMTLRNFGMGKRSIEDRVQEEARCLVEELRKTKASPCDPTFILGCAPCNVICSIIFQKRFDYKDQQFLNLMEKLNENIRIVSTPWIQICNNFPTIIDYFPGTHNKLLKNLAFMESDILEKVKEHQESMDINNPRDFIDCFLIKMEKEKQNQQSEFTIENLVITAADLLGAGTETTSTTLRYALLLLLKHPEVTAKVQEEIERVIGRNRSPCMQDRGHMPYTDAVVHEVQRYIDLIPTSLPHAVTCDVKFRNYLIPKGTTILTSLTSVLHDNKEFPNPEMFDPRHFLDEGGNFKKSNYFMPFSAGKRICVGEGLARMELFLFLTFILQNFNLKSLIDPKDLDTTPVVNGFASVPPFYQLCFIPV
Chain of Apoptosis regulator Bcl-2 (Homo sapiens) (P10415 whole entry, looked up): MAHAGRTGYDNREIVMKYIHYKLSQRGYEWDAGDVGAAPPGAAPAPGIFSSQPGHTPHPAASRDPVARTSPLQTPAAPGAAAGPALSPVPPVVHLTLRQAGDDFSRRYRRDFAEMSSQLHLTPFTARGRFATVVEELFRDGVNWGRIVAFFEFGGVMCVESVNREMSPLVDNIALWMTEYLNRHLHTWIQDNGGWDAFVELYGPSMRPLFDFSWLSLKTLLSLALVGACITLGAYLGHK
Chain of Cytochrome P450 3A4 (Homo sapiens) (P08684 whole entry, looked up): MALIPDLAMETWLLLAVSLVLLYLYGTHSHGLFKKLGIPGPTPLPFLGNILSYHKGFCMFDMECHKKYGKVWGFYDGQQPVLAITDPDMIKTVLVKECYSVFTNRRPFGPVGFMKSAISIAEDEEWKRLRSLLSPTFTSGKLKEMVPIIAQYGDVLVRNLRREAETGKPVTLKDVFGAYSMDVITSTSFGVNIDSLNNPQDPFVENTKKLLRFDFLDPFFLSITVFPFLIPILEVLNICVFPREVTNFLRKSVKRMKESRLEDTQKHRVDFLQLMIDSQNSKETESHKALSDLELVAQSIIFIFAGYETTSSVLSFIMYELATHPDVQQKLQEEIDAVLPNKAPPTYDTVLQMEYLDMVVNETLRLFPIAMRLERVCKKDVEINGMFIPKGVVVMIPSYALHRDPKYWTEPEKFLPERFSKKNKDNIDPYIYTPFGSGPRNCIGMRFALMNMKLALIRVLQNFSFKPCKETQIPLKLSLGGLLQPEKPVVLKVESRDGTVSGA

CCC(C)=NO
active: [8] 49.8 µM
inactive: all other assays above
